From PubChem BioAssay AID488969 (Vanderbilt High Throughput Screening Facility, 2010)
The full ranking holds about 110,000 compounds; the median of “z-score” is about -0.1, and the highest 2% start at about 2. Shown is part of a subset that was picked to be rich in the highest values. Active and inactive are the calls of the source.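 The calls were made as follows: active = z-score in the third read window above 3 or below -3; inactive = the rest.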

Target: Metabotropic glutamate receptor 8 (Rattus norvegicus) (UniProt P70579)
Test: mGluR8 Gi/Go-coupled signaling modulation – cell-based, rat, thallium flux, HTS, primary screen (AID 488969)
Details: HEK293 rat mGluR8, GIRK (G protein-gated inwardly rectifying potassium channel) thallium flux, FluoZin2; at 10 µM; stronger effect = higher value; submaximal glutamate (EC20) added with thallium

Chain of Metabotropic glutamate receptor 8 (Rattus norvegicus) (P70579 whole entry, looked up): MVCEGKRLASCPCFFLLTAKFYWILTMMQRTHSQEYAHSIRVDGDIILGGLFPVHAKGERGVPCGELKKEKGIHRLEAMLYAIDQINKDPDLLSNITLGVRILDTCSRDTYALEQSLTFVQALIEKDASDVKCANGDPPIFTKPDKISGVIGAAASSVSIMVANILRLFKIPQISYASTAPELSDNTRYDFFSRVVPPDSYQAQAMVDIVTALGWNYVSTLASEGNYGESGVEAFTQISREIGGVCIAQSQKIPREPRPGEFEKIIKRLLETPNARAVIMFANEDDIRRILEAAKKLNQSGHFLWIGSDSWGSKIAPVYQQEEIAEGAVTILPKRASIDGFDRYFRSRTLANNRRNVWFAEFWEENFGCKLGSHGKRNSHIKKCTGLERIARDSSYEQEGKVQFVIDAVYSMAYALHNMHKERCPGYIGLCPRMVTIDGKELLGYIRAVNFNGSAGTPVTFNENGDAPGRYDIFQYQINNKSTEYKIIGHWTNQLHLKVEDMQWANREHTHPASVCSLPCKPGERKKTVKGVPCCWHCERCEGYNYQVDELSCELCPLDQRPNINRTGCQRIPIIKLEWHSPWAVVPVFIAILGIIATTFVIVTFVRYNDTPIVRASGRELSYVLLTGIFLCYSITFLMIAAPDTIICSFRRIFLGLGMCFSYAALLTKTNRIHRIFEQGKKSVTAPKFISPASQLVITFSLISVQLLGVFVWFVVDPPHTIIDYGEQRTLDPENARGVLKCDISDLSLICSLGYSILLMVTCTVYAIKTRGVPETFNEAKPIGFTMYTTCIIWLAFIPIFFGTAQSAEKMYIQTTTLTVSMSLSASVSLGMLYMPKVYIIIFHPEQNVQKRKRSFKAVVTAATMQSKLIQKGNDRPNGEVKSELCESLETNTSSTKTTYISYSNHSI

SMILES | z-score
O=C(COC(=O)c1cc(-c2cccs2)nn1-c1ccccc1)Nc1ccc(Cl)c([N+](=O)[O-])c1 | 0.0111
CCCNC(=O)CS(=O)(=O)Cc1nc(-c2cccc(OC)c2)oc1C | 0.16
Cc1cccc(C(=O)NNC(=O)c2ccc(-c3ccccc3)cc2)c1 | 0.252
O=C1c2cccc3cccc(c23)C(=O)N1CCN1CCN(C(=S)Nc2ccc(F)cc2)CC1 | -0.203
Cc1ccccc1NC(=O)C(C#N)Cc1cccnc1 (stereo unspecified) | 2.26
Cc1cc(C)c(S(C)(=O)=O)c(Oc2ccccc2C)n1 | -0.0363
C=CCN(CC=C)C(=S)Nc1ccccc1 | -0.0866
O=C(Nc1ncccn1)c1cc([N+](=O)[O-])cc([N+](=O)[O-])c1 | -0.131
CCN(CC)c1ccc(C(=O)O)cc1 | -0.133
O=C(NC(=S)N1CCCCC1)c1cccs1 | 0.578
COc1ccccc1OCCNc1nc2c(c(=O)n(C)c(=O)n2C)n1C | 1.41
Cn1nnc(NC(=O)c2ccc3ccccc3c2)n1 | -1.31
COc1ccc2nc(C(F)(F)C(F)(F)F)c(C#N)c(N)c2c1 | -0.334
Cc1cccc(NC(=O)CN2C(=O)S/C(=C\c3cc(C)n(C)c3C)C2=O)c1 | 0.326
O=C(Nc1ccccc1)N1CCOCC1 | -0.206
COCCCNCCCCOc1ccccc1-c1ccccc1 | 0.319
C/C(=N\NC(=O)c1ccccc1)c1ccc(-n2ccnc2)cc1 | 2.25
COc1ccc(C(C)=O)cc1CN1C(=O)C(C)N(c2ccc(C)cc2)C1=O (stereo unspecified) | -0.0103
COC(=O)CSC1=C(C#N)C(c2sccc2C)CC(=O)N1 (stereo unspecified) | 0.174
COc1ccc(OC)c(-c2oc3ccccc3c(=O)c2O)c1 | 0.149
Clc1cccc(-c2ccc(/C=N/n3cnnc3)o2)c1Cl | 8.91 (active)
CC1CCN(C(=O)CSc2nc3ccccc3c(=O)n2Cc2ccc3c(c2)OCO3)CC1 | 2.16
COc1ccc(/C=C2\NC(=S)N(CC3CCCO3)C2=O)c(OC)c1 (stereo unspecified) | 0.39
COC(=O)C1=C(C)N(CCc2ccccc2)C(=O)C1 | -0.0388

SMILES | z-score
Cc1[nH]n(-c2ccccc2)c(=O)c1/C=N\NC(=O)C1COc2ccccc2O1 (stereo unspecified) | -0.0839
Cc1ccc(S(=O)(=O)N2CCCC2C(=O)Nc2cc(C)on2)cc1 (stereo unspecified) | 0.4
CCn1c(SCC(=O)N2CCC(C(N)=O)(N3CCCCC3)CC2)nnc1-c1ccccc1 | 2.65
Nc1nnc(-c2ccccc2)s1 | -0.337
CCCC(=O)Nc1cc(=O)n(C)c(=O)n1C | -0.309
Cc1cccc(NC(=S)NCC(c2cccnc2)N(C)C)c1 (stereo unspecified) | 0.286
CC(=O)c1cc(OC(=O)N2CCOCC2)ccc1OC(=O)N1CCOCC1 | -0.376
CCCCn1nnc(NC(=O)COc2cc(C)ccc2C(C)C)n1 | 1.04
CCc1ccc(CNc2ccc(N3CCN(C(C)=O)CC3)cc2)cc1 | 0.968
COc1cccc(NC(=O)C(Sc2nc3ccccc3c(=O)n2CC(C)C)c2ccccc2)c1 (stereo unspecified) | 2.63
Cc1ccc(SC(=O)COc2ccccc2C)cc1 | -0.399
Cc1ccc(N2C(=O)c3n[nH]c(C)c3C2c2ccccn2)cc1 (stereo unspecified) | -0.326
CC(=C1C(=O)c2ccccc2C1=O)N1CCN(C/C=C/c2ccccc2)CC1 | 2.04
CN1CCN(C(=S)NC(=O)/C=C/c2cccc3ccccc23)CC1 | 2.03
COc1ccccc1NC(=O)c1cc(S(=O)(=O)N2CCC3(CC2)OCCO3)ccc1F | -0.251
O=C1CCSc2ccc(Cl)cc2N1Cc1ccccc1 | -0.321
COc1ccc(-c2nc(NC(=O)CSc3nnc4ccccn34)ns2)cc1 | -0.0274
Cc1ccc(C(=O)NNC(=S)Nc2cccc3ccccc23)s1 | 1.65
Cc1cc(NC(=O)c2ccoc2C)no1 | -0.105
CCCCOc1ccc(S(=O)(=O)NCc2csc(C)n2)cc1 | -1.17
C=CCNCCCOc1ccc(C)cc1Br | 0.425
Cc1sc2nc(C(C)C)nc(SCC(=O)N3c4ccccc4CC3C)c2c1C (stereo unspecified) | 10.2 (active)
O=c1[nH]cnc2cc(Cl)ccc12 | -0.0535
COc1ccc(S(=O)(=O)N(CC(=O)N2CCN(c3ccccc3)CC2)c2ccccc2)cc1 | 2.25

SMILES | z-score
COc1cccc(-c2nnc(SCc3nc4ccccc4s3)n2C)c1 | -0.34
CNCCCC1Sc2ccccc2Oc2ccccc21 (stereo unspecified) | 2.85
COc1ccc(CCN2C(=O)CCC2(C)C(=O)NCc2cccnc2)cc1OC (stereo unspecified) | -0.282
CC(C)Cn1c(SCC(=O)N2CCCCC2)nc2ccccc2c1=O | -0.537
COc1ccc(CNC(=O)CN(C(=O)c2ccc(CN3CCOCC3)o2)C2CCCC2)cc1 | -0.1
CC(=O)Nc1ccc(N(C(=O)Cc2c[nH]c3ccccc23)C(C(=O)NC2CCCCC2)c2ccco2)cc1 (stereo unspecified) | 1.17
CCOc1ccc(C(=O)Nc2cc(=O)n(C)c(=O)n2C)cc1 | -0.395
C=CCn1c(=S)[nH]c2ccc(Br)cc2c1=O | 15 (active)
CCOc1ccc(-c2nc(-c3ccncc3)no2)cc1OCC | 2.12
O=C(CSc1n[nH]c(-c2ccc(S(=O)(=O)N3CCCCC3)cc2)n1)Nc1nccs1 | 0.951
CC1CCN(CCCNC(=O)c2ccc(CSCc3cccc(Cl)c3)o2)CC1 | 0.509
CCOc1ccc(/C=N/NC(=O)c2ccccc2NC(=O)c2ccc(OC)cc2)cc1 | -0.0531
Cc1ccc(-c2cc3cccc[n+]3cc2-c2ccc(C)cc2)cc1 | -0.0109
CCC1=NN(C(=O)Cc2ccc([N+](=O)[O-])cc2)C(O)(c2ccc(Br)cc2)C1 (stereo unspecified) | -0.206
O=[N+]([O-])c1ccc(N2CCCCC2)cc1NCCOc1ccccc1 | 0.0562
COC(=O)c1c(NS(=O)(=O)Cc2ccccc2)sc2c1CCCC2 | 17 (active)
Nc1c(CO)nnn1-c1ccccc1 | -0.379
Cc1nc2ccccc2cc1C(=O)O | 0.0939
COc1cccc(/C=C/C(=O)Oc2ccc(C(=O)c3ccc(F)cc3)cc2)c1 | -2.23
COc1ccc2c(c1)c1ncn(CCN3CCNCC3)c(=O)c1n2C | -0.141
O=C(CSc1nc(-c2ccccc2)c(-c2ccccc2)[nH]1)NCc1ccco1 | -0.317
O=C(CCc1ccc(S(=O)(=O)N2CCOCC2)cc1)NN=C1CCCCCCC1 | -0.592
COc1ccc(/C=C2\CCCC(C(=O)C(F)(F)F)=C2O)cc1 | 2.59
